# PubChem BioAssay (EPA / NIEHS)
# Inconclusive results are not listed. The source made the active and inactive calls. How the source made its calls: active means hit-call score of the fitted dose curve at least 0.9, where 1 is the maximum; inconclusive means response in the unintended direction; inactive means score below 0.9.
# Test system: guinea pig Histamine Receptor (H2), gene 100729734
# Assay: NVS_GPCR_gH2: NovaScreen (NVS) G Protein-Coupled Receptor Assay for guinea pig Histamine Receptor (H2) (AID 2283342)
# Experimental: NVS_GPCR_gH2 is a biochemical, single-readout assay that uses extracted gene-proteins from Guinea pig striatal membranes in a tissue-based cell-free assay. Measurements were taken 1 hour after chemical dosing in a 96-well plate.NVS_GPCR_gH2 is one of one assay component(s) measured or calculated from the NVS_GPCR_gH2 assay. It is designed to make measurements of radioligand binding, a form of binding reporter, as detected with scintillation counting signals by Filter-based radiodetection technology.Data from the assay component NVS_GPCR_gH2 was analyzed into 1 assay endpoint. This assay endpoint, NVS_GPCR_gH2, was analyzed in the positive analysis fitting direction relative to DMSO as the negative control and baseline of activity. Using a type of binding reporter, loss-of-signal activity can be used to understand changes in the binding as they relate to the gene Hrh2. Furthermore, this assay endpoint can be referred to as a primary readout, because the performed assay has only produced 1 assay endpoint. To generalize the intended target to other relatable targets, this assay endpoint is annotated to the gpcr intended target family, where the subfamily is rhodopsin-like receptor.
# Binding assays used specific radioligands (tritiated, iodinated) with non-radioactive competitive displacement ligands in agonist or antagonist protocols (as indicated) and various reference compounds and inhibitors to titrate specific binding to receptors and transporters. Most enzyme assays (CYPs, kinases, phosphatases, proteases, HDACs) used recombinant protein and specific substrates (fluorescence mostly, some colorimetric and radioactive) and inhibitors, followed by a biochemical separation of substrate and product. All assays for the biochemical HTS were initially run in duplicate at a single concentration (10 uM for CYP450 assays and 25 uM for all others). Assay-chemical combinations meeting a pre-defined threshold (e.g., 30% inhibition and other criteria defined below) were then run in singleton concentration-response format with maximum concentration of 20 uM for CYPs and 50 uM for all others. Each assay was run with positive and negative controls, and concurrent controls on every plate. The follow-up (secondary) screen tested active chemical-pairs in concentration series, as well as a few additional assays not tested in the primary screen, some selected negative inactives, and several cases re-run in the concentration series for confirmatory purposes.
Compound,AC50,outcome
CCN(C(=O)c1cc(C)cc(OC[C@H](C)Nc2ccncc2)c1)C(C)C,16.9 µM (active),
CCOC(=O)c1ccc(C2CCC(NC[C@H](O)COc3ccc(O)c(NS(C)(=O)=O)c3)CC2)cc1 (stereo partly drawn),9.42 µM (active),
O=C(O)CC(O)C(=O)O (stereo not drawn),,inactive
COc1cccc(-c2ccc(/C=C\CN3CCCCCC3)cc2Cl)c1,12.3 µM (active),
Cc1[nH]cnc1C[C@H]1CCc2c(C)c3ccccc3n2C1=O,12.2 µM (active),
O=C(CCCCCCCCc1cccnc1)N1CCC(C=C(c2ccccc2)c2ccccc2)CC1,,inactive
CCCN(C1CCN(C(=O)C2CCNCC2)CC1)[C@@H]1CCc2ccc(OC)cc2C1,16.9 µM (active),
CNS(=O)(=O)c1cc(C(=O)N2CCC(CCN3C4CCC3CC(n3c(C)nc5ccccc53)C4)(c3cccc(F)c3)CC2)c(Cl)cc1F (stereo not drawn),8.76 µM (active),
CCn1nc(Cc2ccccc2)cc1C1CCN(C[C@H]2C[C@H](N(C)[C@@H](C(=O)O)C(C)C)C[C@@H]2c2cccc(F)c2)CC1,11.4 µM (active),
O=c1[nH]c2ccc(S(=O)CCN3CCC(Cc4ccc(F)cc4)CC3)cc2o1 (stereo not drawn),1.21 µM (active),
Nc1ccc(Nc2ccccc2)cc1,,inactive
CCOc1cccc(-n2cc(C(=O)N3CCN(c4cc(C(=O)O)c5ccccc5c4)CC3)nc2-c2ccc(C)cc2)c1,,inactive
CC[C@H]1CC[C@H](NCc2cc3c(cc2OC)[C@H]2C[C@H]2C(=O)N3C)[C@H](c2ccccc2)N1,16 µM (active),
COc1ccc(-n2nc(C(F)F)cc2-c2ccc(S(C)=O)cc2)cc1 (stereo not drawn),25 µM (active),
CCOC(=O)COc1ccc2c(c1)CC(NCC(O)c1cccc(Cl)c1)CC2 (stereo not drawn),32 µM (active),
CCc1cc(SCc2sc(-c3ccc(C(F)(F)F)cc3)nc2CN2CCN(c3ccc(OC)cc3)CC2)ccc1OCC(=O)O,17.7 µM (active),
COCCOc1cc2cc(C(=O)NC3CCN(C(C)C)CC3)n(CC(=O)Nc3ccc(Cl)cn3)c2cn1,12.8 µM (active),
Fc1ccccc1[C@@H](F)COC1CCC(Nc2ncnc3[nH]ncc23)CC1 (stereo partly drawn),,inactive
